Test results from ChEMBL document CHEMBL1201862, “PubChem BioAssay data set” (2004).

Species: Mus musculus
Assay: Confirmation Concentration-Response Assay for Epigenetic Modulators.
Type: functional

Potency, active:
COc1cccc(C(=O)NC(c2ccco2)c2cc(Cl)c3cccnc3c2O)c1 (centres undefined) 77.1 µM
COc1ccc(C)cc1/N=N/c1ccc(O)c2ncccc12 77.1 µM
CC(C)C(=O)NC(c1ccco1)c1cc(Cl)c2cccnc2c1O (centres undefined) 341 µM
CC(C)C(=O)NC(c1ccc(Cl)cc1Cl)c1ccc2cccnc2c1O (centres undefined) 73.2 µM
